PubChem BioAssay (Tox21)
Records with an inconclusive call do not appear. Entries that show only a call come without a potency. Unmarked numbers belong to inactive results. Activity calls are given as the source filed them. Calls come from the whole dose curve.

Assay: p53 small molecule agonists, cell-based qHTS assay with human liver microsomes: qHTS cell viability counter screen (AID 1963579)
Details: p53RE-bla HCT-116 viability, ATP luminescence, 16 h, HLM; series mostly up to 66 µM
Procedure, shortened: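 Cytotoxicity counter screen: p53RE-bla, 4,000 cells/well; 5 h settle, 37 C/5% CO2; cpd + HLM 0.5 mg/mL + NADPH 0.5 mg/mL (final); 16 h, 37 C; CellTiter-Glo, 30 min RT, luminescence.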
Note: nearly all actives have a fitted effect of over 45% in size.
Potency is the fitted concentration of half-maximal effect.

Compound	Potency	activity change, negative = cytotoxicity
CCOC(=O)C1=NN(c2ccccc2)C(=O)C1	inactive	–
C=C(C)CS(=O)(=O)O	inactive	–
O=C(Cl)c1c(Cl)cccc1Cl	inactive	–
Cc1ccc2c(c1)CCCN2	inactive	–
Cc1nc2ccc(CN(C)c3ccc(C(=O)N[C@@H](CCC(=O)O)C(=O)O)s3)cc2c(=O)[nH]1	inactive	–
CCCCCCCCCCCCCOC(=O)CCSCCC(=O)OCCCCCCCCCCCCC	–	-3.75% [at 13.5 µM]
O=C=NCC1CCCC(CN=C=O)C1 (stereo not given)	inactive	–
OC/C=C/c1ccccc1	inactive	–
CC(C)=CC=O	inactive	–
CC(=O)c1ccc(C)cc1	inactive	–
CCCCCCCCCCCCOC(C)=O	inactive	–
CC1=C(C(=O)O)N2C(=O)[C@@H](NC(=O)[C@H](N)C3=CCC=CC3)[C@H]2SC1	inactive	–
Oc1cc2ccccc2c2ccccc12	10.2 µM (active)	–
CC(C)(C)c1ccc(N)cc1	inactive	–
O=C1CCC(=O)N1Cl	inactive	–
COc1ccc(CCO)cc1	inactive	–
CC(=O)OCC1=C(C(=O)O)N2C(=O)[C@@H](NC(=O)CSc3ccncc3)[C@H]2SC1	inactive	–
COC(=O)C(C)=O	inactive	–
SC1CCCC1	inactive	–
CC(O)CC(C)O (stereo not given)	inactive	–

Compound	Potency	activity change, negative = cytotoxicity
CN1C(C)(C)CC(O)CC1(C)C	inactive	–
CC(C)CCC(=O)CCC(C)C	inactive	–
CCCCCCCCCCCCCCC	inactive	–
Nc1ccc2cc(S(=O)(=O)O)cc(O)c2c1N=Nc1ccccc1C(F)(F)F	inactive	–
CO/N=C1\CN(c2nc3c(cc2F)c(=O)c(C(=O)O)cn3C2CC2)CC1CN (stereo not given)	inactive	–
C=C(C)C(=O)OCCOP(=O)(O)OCCOC(=O)C(=C)C	inactive	–
C=C(C)C(=O)OCCOCCOC(=O)C(=C)C	inactive	–
CCCC(=O)O[C@]1(C(=O)COC(=O)CC)CC[C@H]2[C@@H]3CCC4=CC(=O)CC[C@]4(C)[C@H]3[C@@H](O)C[C@@]21C	–	0.226% [at 13.5 µM]
O=Cc1ccccc1Cl	inactive	–
CC(C)=CCCC(C)CC(=O)O (stereo not given)	inactive	–
CC(C)(COC(=O)c1ccccc1)COC(=O)c1ccccc1	inactive	–
CN(C)CCOC(=O)C(c1ccccc1)C1(O)CCCC1 (stereo not given)	inactive	–
CCCC(=O)O[C@]1(C(=O)CO)CC[C@H]2[C@@H]3CCC4=CC(=O)CC[C@]4(C)[C@H]3[C@@H](O)C[C@@]21C	inactive	–
CCCCCCCCCCCCCCCC(=O)OCC	inactive	–
CC(O)CN (stereo not given)	inactive	–
O=C(O)Cc1ccc(OCCNC[C@H](O)c2ccccc2)cc1	inactive	–
O=C(O)c1c(Cl)ccc(Cl)c1Cl	inactive	–
CC(=O)c1ccc([N+](=O)[O-])cc1	inactive	–
CCCCCCOC(=O)CCCCCCCC(=O)OCCCCCC	inactive	–
Cc1ccccc1N=C(N)N=C(N)N	inactive	–

Assay: p53 small molecule agonists, cell-based qHTS assay with rat liver microsomes: qHTS cell viability counter screen (AID 1963580)
Details: p53RE-bla HCT-116 + rat microsomes, ATP viability, 16 h; series mostly up to 66 µM
Procedure, shortened: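 After the beta-lactamase ratio was read, CellTiter-Glo was added to the same wells and luminescence measured at 30 min; cells had been treated 16 h at 37 C with compounds, rat liver microsomes and NADPH (0.5 mg/mL final each).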

Compound	Potency	activity change, negative = cytotoxicity
CCOC(=O)C1=NN(c2ccccc2)C(=O)C1	inactive	–
C=C(C)CS(=O)(=O)O	inactive	–
O=C(Cl)c1c(Cl)cccc1Cl	inactive	–
Cc1ccc2c(c1)CCCN2	inactive	–
Cc1nc2ccc(CN(C)c3ccc(C(=O)N[C@@H](CCC(=O)O)C(=O)O)s3)cc2c(=O)[nH]1	inactive	–
CCCCCCCCCCCCCOC(=O)CCSCCC(=O)OCCCCCCCCCCCCC	–	-0.0386% [at 13.5 µM]
O=C=NCC1CCCC(CN=C=O)C1 (stereo not given)	inactive	–
OC/C=C/c1ccccc1	inactive	–
CC(C)=CC=O	inactive	–
CC(=O)c1ccc(C)cc1	inactive	–
CCCCCCCCCCCCOC(C)=O	inactive	–
CC1=C(C(=O)O)N2C(=O)[C@@H](NC(=O)[C@H](N)C3=CCC=CC3)[C@H]2SC1	inactive	–
Oc1cc2ccccc2c2ccccc12	6.46 µM (active)	–
CC(C)(C)c1ccc(N)cc1	inactive	–
O=C1CCC(=O)N1Cl	inactive	–
COc1ccc(CCO)cc1	inactive	–
CC(=O)OCC1=C(C(=O)O)N2C(=O)[C@@H](NC(=O)CSc3ccncc3)[C@H]2SC1	inactive	–
COC(=O)C(C)=O	inactive	–
SC1CCCC1	inactive	–
CC(O)CC(C)O (stereo not given)	inactive	–

Compound	Potency	activity change, negative = cytotoxicity
CN1C(C)(C)CC(O)CC1(C)C	inactive	–
CC(C)CCC(=O)CCC(C)C	inactive	–
CCCCCCCCCCCCCCC	inactive	–
Nc1ccc2cc(S(=O)(=O)O)cc(O)c2c1N=Nc1ccccc1C(F)(F)F	inactive	–
CO/N=C1\CN(c2nc3c(cc2F)c(=O)c(C(=O)O)cn3C2CC2)CC1CN (stereo not given)	inactive	–
C=C(C)C(=O)OCCOP(=O)(O)OCCOC(=O)C(=C)C	inactive	–
C=C(C)C(=O)OCCOCCOC(=O)C(=C)C	inactive	–
CCCC(=O)O[C@]1(C(=O)COC(=O)CC)CC[C@H]2[C@@H]3CCC4=CC(=O)CC[C@]4(C)[C@H]3[C@@H](O)C[C@@]21C	–	1.95% [at 13.5 µM]
O=Cc1ccccc1Cl	inactive	–
CC(C)=CCCC(C)CC(=O)O (stereo not given)	inactive	–
CC(C)(COC(=O)c1ccccc1)COC(=O)c1ccccc1	inactive	–
CN(C)CCOC(=O)C(c1ccccc1)C1(O)CCCC1 (stereo not given)	inactive	–
CCCC(=O)O[C@]1(C(=O)CO)CC[C@H]2[C@@H]3CCC4=CC(=O)CC[C@]4(C)[C@H]3[C@@H](O)C[C@@]21C	inactive	–
CCCCCCCCCCCCCCCC(=O)OCC	inactive	–
CC(O)CN (stereo not given)	inactive	–
O=C(O)Cc1ccc(OCCNC[C@H](O)c2ccccc2)cc1	inactive	–
O=C(O)c1c(Cl)ccc(Cl)c1Cl	inactive	–
CC(=O)c1ccc([N+](=O)[O-])cc1	inactive	–
CCCCCCOC(=O)CCCCCCCC(=O)OCCCCCC	inactive	–
Cc1ccccc1N=C(N)N=C(N)N	inactive	–
